Laboratory results: PubChem BioAssay AID1159580 (chemical genetic matrix, 2015)
Values joined by “and” are separate entries in the source; they are usually repeats but may differ in a detail not shown here. Equal values may be shown once. The whole screen tested about 5,500 compounds, of which about 2,000 (36%) were called active. Inconclusive results (about 18%) are left out. No stated cut-off is given here; in the data, active means normalized growth mostly below about 0.91 (no sharp cut-off); inconclusive means no clear call, values can overlap the other calls; inactive means mostly above about 0.92. The list shows a part of the results.

Assay: chemical genetic growth profiling, strain panel (AID 1159580);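 further: tested at 20 µM; growth read once vehicle control cultures reached saturation at 30 °C; 1 = growth at the plate median or of vehicle wells; lower values mean less growth of the strain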
Conditions: S. cerevisiae deletion strains, growth OD

Measured: normalized growth

CC1(C)S[C@@H]2[C@H](NC(=O)[C@H](NC(=O)N3CCNC3=O)c3ccccc3)C(=O)N2C1C(=O)O (stereo partly drawn)
inactive: locus YAL021C, strain ccr4, hits give low values 0.989 | locus YAL026C, strain drs2, hits give low values 0.984 | locus YAL030W, strain snc1, hits give low values 0.969 | locus YBL061C, strain skt5, hits give low values 0.971 | locus YBR009C, strain hhf1, hits give low values 0.995 | locus YBR021W, strain FUR4, hits give low values 1.04 | locus YBR023C, strain chs3, hits give low values 0.979 | locus YBR171W, strain sec66, hits give low values 0.974 | locus YBR229C, strain ROT2, hits give low values 1 | locus YBR231C, strain swc5, hits give low values 0.984 | locus YBR279W, strain paf1, hits give low values 0.993 | locus YCL011C, strain gbp2, hits give low values 0.964 | locus YCL016C, strain dcc1, hits give low values 0.986 | locus YCL029C, strain bik1, hits give low values 0.99 | locus YCL061C, strain MRC1, hits give low values 0.99 | locus YCL069W, strain vba3, hits give low values 0.996 | locus YCR088W, strain abp1, hits give low values 0.985 | locus YDL005C, strain med2, hits give low values 0.978 | locus YDL035C, strain GPR1, hits give low values 0.992 | locus YDL040C, strain nat1, hits give low values 0.984 | locus YDL074C, strain BRE1, hits give low values 1.06 | locus YDL101C, strain DUN1, hits give low values 0.998 | locus YDL134C, strain PPH21, hits give low values 1 | locus YDL185W, strain tfp1, hits give low values 0.952 | locus YDL192W, strain arf1, hits give low values 0.982 | locus YDR001C, strain nth1, hits give low values 0.975 | locus YDR069C, strain doa4, hits give low values 0.988 | locus YDR101C, strain arx1, hits give low values 1.03 | locus YDR137W, strain rgp1, hits give low values 0.977 | locus YDR159W, strain sac3, hits give low values 1 | locus YDR162C, strain NBP2, hits give low values 0.972 | locus YDR195W, strain ref2 0.995 | locus YDR297W, strain sur2, hits give low values 0.979 | locus YDR318W, strain mcm21, hits give low values 0.988 | locus YDR334W, strain swr1, hits give low values 0.935 | locus YDR335W, strain msn5, hits give low values 0.971 | locus YDR388W, hits give low values 0.987 | locus YDR392W, strain spt3, hits give low values 0.908 | locus YDR502C, strain sam2, hits give low values 1 | locus YEL003W, strain gim4, hits give low values 0.994 | locus YEL037C, strain rad23, hits give low values 0.984 | locus YEL061C, strain CIN8 (second series), hits give low values 0.984 | locus YEL061C, strain CIN8, hits give low values 0.996 | locus YER015W, strain faa2, hits give low values 0.971 | locus YER016W, strain bim1, hits give low values 1 | locus YER110C, hits give low values 0.982 | locus YER111C, strain swi4, hits give low values 0.983 | locus YER155C, strain BEM2 (second series), hits give low values 0.993 | locus YER155C, strain BEM2, hits give low values 1.01 | locus YER167W, strain BCK2, hits give low values 0.997 | locus YFR010W, strain ubp6, hits give low values 0.967 | locus YGL078C, strain dbp3, hits give low values 0.989 | locus YGL086W, strain mad1, hits give low values 1.02 | locus YGL167C, strain pmr1, hits give low values 0.987 | locus YGL173C, strain kem1, hits give low values 0.967 | locus YGL227W, strain vid30, hits give low values 0.994 | locus YGL240W, strain doc1, hits give low values 1 | locus YGL248W, strain PDE1, hits give low values 1.01 | locus YGL253W, strain hxk2, hits give low values 0.996 | locus YGR135W, strain pre9, hits give low values 0.95 | locus YGR252W, strain gcn5, hits give low values 1 | locus YHR013C, strain ard1, hits give low values 0.957 | locus YHR027C, strain rpn1, hits give low values 0.966 | locus YHR030C, strain SLT2, hits give low values 0.984 and 0.983 | locus YHR079C, strain IRE1 (second series), hits give low values 0.983 | locus YHR079C, strain IRE1, hits give low values 0.963 | locus YHR094C, strain hxt1, hits give low values 0.982 | locus YHR129C, strain ARP1, hits give low values 0.997 | locus YHR142W, strain chs7, hits give low values 0.955 | locus YHR200W, strain rpn10, hits give low values 0.989 | locus YIL066C, strain RNR3, hits give low values 0.99 | locus YIL073C, strain SPO22, hits give low values 0.902 | locus YIL125W, strain kgd1, hits give low values 1 | locus YIR030C, strain dcg1, hits give low values 0.969 | locus YJL092W, strain hpr5, hits give low values 0.988 | locus YJL095W, strain BCK1 (second series), hits give low values 0.989 | locus YJL095W, strain BCK1, hits give low values 1.04 and 0.971 | locus YJL115W, strain asf1, hits give low values 0.96 | locus YJL129C, strain trk1, hits give low values 1.01 | locus YJL134W, strain LCB3, hits give low values 0.993 | locus YJL154C, strain vps35, hits give low values 0.972 | locus YJL164C, strain tpk1, hits give low values 0.996 | locus YJL166W, strain qcr8, hits give low values 0.956 | locus YJL168C, strain set2, hits give low values 0.998 | locus YJL187C, strain SWE1 (second series), hits give low values 1 | locus YJL187C, strain SWE1, hits give low values 0.988 | locus YJR043C, strain POL32, hits give low values 1.03 | locus YJR066W, strain TOR1, hits give low values 0.966
